From PubChem BioAssay AID1508600 (Functional Genomics Laboratory (NCATS/FGL), 2020) come the findings set out here.

In all, about 53,000 sequences went through this assay and about 3,700 (7%) were called active. The full list was thinned out, with actives kept by preference. Unmarked numbers belong to inactive results.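 Rule for the calls: active = gene knockdowns whose robust z-score for IL-1 alpha signal is at least 2 or at most -2, so actives lie on both sides; inactive = the rest.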

The assay is described as follows: Components of the Cytosolic LPS Sensing Pathway: Gene Identification via Genome-wide siRNA Screen.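 Note: robust z of the log signal after scaling to non-targeting control siRNA wells of the plate.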 The following applies: RAW264.7 macrophages, IL-1a HTRF, actives lie on both sides, screened at 100 nM (by protocol), cells primed 5 h with Pam3CSK4 first. The essentials: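 Supernatant IL-1a by HTRF from RAW264.7 cells primed with Pam3CSK4 (5 hours) and transfected with LipidA (24 hour) after 48h siRNA knockdown at 100 nM; cell viability checked with CellTiter-Glo.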
In the case of GGUUGUUCAUGAGCCGAACTT against Rpl18, the z-score is -0.0641.

With CCAGAAACACUAGUAAAGGTT against Dppa3, the z-score is -0.0972.

On to GCUCUUAUCAGCAUGUAUATT against Birc6, for which the z-score was 1.7.

With GGCAGGUUUUUGAACUGGUTT against Olfr725, the z-score was 2.28 (active).

GGGUGUACCUUAUGUAUUATT against Prpf4: the z-score is 1.03.

On to “GGGCUUCUUUGCCACACUUTT against Rho”, for which the z-score is 0.761.

Turning to GGCCAGUCCAAAGACCAUCTT against Hsd3b7, the z-score is 1.95.

For GGUGAAACAGCGAAUAGGUTT against Zfp428, the z-score was -0.168.

Turning to GCGGAACAUCUUAGCUUAATT against Perm1, the z-score is -0.111.

As for GCCGGAAUCAAGAUUAUCATT against Foxm1, the z-score is -2.04 (active).

As to GGGAGUGAGUUCUGGAGUGTT against Capn2, the z-score is 0.815.

For the sequence CGCAGAGGUUUUACUUUAATT against Mycbpap, the z-score was 1.52.

As for GCCCUUCAAAAGGAGCAGUTT against Cap1, the z-score was 1.86.

In the case of GGGCCACACAGAAAUGGUUTT against Ank1, the z-score was 0.994.

Consider CCAGUAUCUAAUUGGAAUATT against Paqr8, for which the z-score is 2.07 (active).

Regarding GGGUCUACGAAGAAUAGGGTT against Cxcl14, the z-score was 0.744.

In the case of GCUGUGAAAACGCAGUUACTT against Ccser2, the z-score was 1.77.

Consider GCUCGAUAUCACAGAGAUUTT against Ces5a, for which the z-score was -0.177.

With GCAUUUCCUUAACACUCCCTT against Msmb, the z-score was -0.614.

On to GGAAUAGUGGCUUCUUUUATT against Rsph3a, for which the z-score was -0.00182.

For GGCUACGCCCACAAAAGCUTT against H1f6, the z-score is -2.26 (active).

As for GCCUGUUCUAGGUGACCUATT against Chd3, the z-score is 0.236.

GUUUAACUACAACAAUGAGTT against Dcpp1: the z-score is 1.23.

Regarding GGAGACAGAAAAUCAAGGCTT against Taf7, the z-score is -0.506.

For the sequence GGUCAUGGAUCAGAAAGAATT against Hnrnpd, the z-score was 0.297.

As to GGAGAUUGAAGAGCUCCGATT against Cabp1, the z-score is -0.0021.

Take GGAUGUGGAGCAAGUGAAGTT against Stx1b: the z-score is -2.05 (active).

For GGAGACCAAAAUUUCUUGGTT against Sox9, the z-score was 0.0192.

Regarding GUCUUUCCCUAAAAACAGCTT against Vmn1r47, the z-score is -1.28.

In the case of GGAAUCAACUUGGUGGCUCTT against Rxrg, the z-score is -0.0611.

In the case of GGCCAGACACAGGUAGACATT against B9d2, the z-score is -1.85.

Turning to GGCCAAGUUCAACAUUCCATT against Lilrb4a, the z-score is 0.539.

As for GCAAACUGCCCUCUUUGUGTT against Olfr1024, the z-score is 2.54 (active).

“GGGCAAAUCCUUUAGUUUGTT against Siae”: the z-score was -0.62.

As for GGAGGUAAAGGAAAACUCUTT against Fmo1, the z-score is 0.27.

In the case of GGAAGGAAGCUAAAAAACGTT against Gnl3, the z-score was 2.24 (active).

Consider GCCACGACAACAAAUCCCATT against Lbr, for which the z-score was -2.62 (active).

In the case of GGUGUGGGAUUUCUACACUTT against Sbf1, the z-score is 0.0854.

Consider GGCCAGAACUUAAAUUUUCTT against Nbr1, for which the z-score is 0.658.

As for GGAUAAGAGAAAAACAGAATT against Ect2, the z-score was 0.141.

For GGAUGCAGAUGCUGUGGACTT against S100a1, the z-score is -0.918.

For GGUGUUUUGUGAAUUGAAATT against Leprotl1, the z-score is -1.05.

Consider GGUCGUCGUGAGAUCUUAUTT against Prlhr, for which the z-score was -0.342.

Regarding GGCACCUUAAUGCUGACUUTT against Sdc4, the z-score is -0.694.

As to GCUACGCAUUGAGGAGCUATT against Pkn1, the z-score is 0.168.

With “CGUCCUAGGAAUCUACUUUTT against Itgad”, the z-score was 2.63 (active).

Turning to GGCCAUUGAGUGCUCCUACTT against Dhcr7, the z-score is -0.113.

For GGAGCCCAAAAAGAAGAAATT against Mrpl48, the z-score was 0.43.

For the sequence GGUGGUUGUUAUUGAAAAGTT against Mical3, the z-score is 1.34.

Consider CGACCUGAAAGAUUCGGAATT against Ppara, for which the z-score is -1.04.

As for GGUCUUUUGUAAAAACCCUTT against Sytl2, the z-score is 0.099.

Regarding CGCAGCAGGAAUCAGGAAUTT against Tsr1, the z-score was 0.222.

Take GGCCUUCCUUGACCAAUCUTT against Ren1: the z-score is -2.11 (active).

For CCUCCAGAUAACAAAUGCATT against Dlx3, the z-score was 0.335.

On to GGAGCUCAAACAGGAGAACTT against Lhfpl4, for which the z-score was 0.383.

Consider CCUCCGGAGUAUAAACAAUTT against Nr1i3, for which the z-score is 0.21.

Turning to GGCUAUUGCUGACCUCAGATT against Pidd1, the z-score was -2.73 (active).

As for GGGUGUUGAUGUCAUUGUGTT against Dbn1, the z-score was 1.51.

As for GCCAUUUUAGAGCAGAUCCTT against Rundc3a, the z-score is -2.33 (active).

For CCAAUCCAAUGAAUGUUUCTT against A330070K13Rik, the z-score is -1.75.

As to GGCAGAAAAUUGUUCUUAUTT against Cpt1a, the z-score is -1.49.

In the case of CCCAGAAGGACGGCACUAGTT against H2-DMb2, the z-score was 0.265.

Consider CCUGCUUAGGACCAUCGACTT against Lrrn2, for which the z-score was -0.0914.

GGAUAUCUCACUGCUUUUATT against Mpp5: the z-score was 2.13 (active).

As for GGUCUCUUCAUGAUGGAUGTT against Akt1s1, the z-score was 0.731.

With GCCUCUGAUGUAAACAGGATT against Nr2c2ap, the z-score is 0.883.

Turning to GCCAGAGUUUAUUAACUGCTT against Stxbp6, the z-score is -0.809.

With GGUUGCAUCACAGCGUAUATT against Phlpp1, the z-score is 0.759.
